From PubChem BioAssay (Tox21)
Records with an inconclusive call do not appear. Where a call stands in place of a potency, no number is given. Activity calls are given as the source filed them. Calls follow the shape of the dose curve; as a rule, active = well fitted inhibition curve with a large enough effect in the repeat runs; inconclusive = weak or mixed curves; inactive = no such curve, though single readings can be large or run the other way.

What follows are compounds tested against Cytochrome P450 3A4 (Homo sapiens) (UniProt P08684) (assay: Cytochrome P450 Family 3 Subfamily A Member 4 (CYP3A4) small molecule antagonists: luciferase reporter qHTS assay (AID 1671201; also: nearly all actives have a fitted effect of over 50% in size)). Conditions: P450-Glo CYP3A4 enzyme, luciferin luminescence, 1 h; series mostly up to 115 µM.
Chain of Cytochrome P450 3A4 (Homo sapiens) (P08684 whole entry, looked up): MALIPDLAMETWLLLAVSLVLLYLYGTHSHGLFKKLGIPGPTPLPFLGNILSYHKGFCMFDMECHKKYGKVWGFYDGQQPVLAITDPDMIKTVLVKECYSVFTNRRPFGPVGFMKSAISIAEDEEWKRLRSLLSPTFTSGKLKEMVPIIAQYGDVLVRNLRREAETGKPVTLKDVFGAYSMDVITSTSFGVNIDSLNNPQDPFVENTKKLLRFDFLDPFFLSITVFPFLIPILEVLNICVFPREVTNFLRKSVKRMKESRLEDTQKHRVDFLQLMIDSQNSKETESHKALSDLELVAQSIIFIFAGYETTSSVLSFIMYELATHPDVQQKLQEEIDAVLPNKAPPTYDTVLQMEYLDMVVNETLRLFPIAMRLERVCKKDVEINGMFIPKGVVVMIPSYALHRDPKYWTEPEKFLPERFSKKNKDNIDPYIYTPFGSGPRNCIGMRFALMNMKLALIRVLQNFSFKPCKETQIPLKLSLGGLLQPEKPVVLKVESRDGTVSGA
In short: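 P450-Glo CYP3A4 system with proluciferin substrate; compounds preincubated 10 min RT with enzyme-substrate mix, then NADPH regeneration added for 1 h RT. Detection reagent 20 min, luminescence read as relative luminescence units.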
Potency is read from the fitted curve at half-maximal effect.

SMILES | Potency
CCC1CO1 (centres undefined) | inactive
CC1(C)S[C@@H]2[C@H](NC(=O)C(c3ccccc3)S(=O)(=O)O)C(=O)N2[C@H]1C(=O)O (some centres undefined) | inactive
CC(=O)NC1(c2cccc(F)c2)CCN(CC[C@@]2(c3ccc(Cl)c(Cl)c3)CN(c3ccccc3)C(=O)CO2)CC1 | inactive
CC1=C(CC=O)C(C)(C)CCC1 | 31.7 µM (active)
CCCCCCCC/C=C\CCCCCCCCO | inactive
CN(C)CCC=C1c2ccccc2C=Cc2ccccc21 | inactive
C=Cc1ccc(S(=O)(=O)O)cc1 | inactive
O=C(O)CCc1nc(-c2ccccc2)c(-c2ccccc2)o1 | inactive
NC(=O)c1ccncc1 | inactive
CCCCCCC(C)(C)C(=O)O | inactive
O=C1C(=O)c2ccccc2C(O)=C1C1CCC(c2ccc(Cl)cc2)CC1 (centres undefined) | inactive
Cc1ccco1 | inactive
CCCCCCCCOc1ccc(C(=O)O)cc1 | inactive
CCOC(=O)c1ccc(I)cc1 | inactive
Oc1cccc(Nc2ccccc2)c1 | 29.5 µM (active)
O=C1c2ccccc2C(=O)C1c1ccc(Br)cc1 | inactive
C[C@@H]1CC(=O)NN=C1c1ccc(NN=C(C#N)C#N)cc1 | inactive
Cc1ccc(C(C)(C)O)cc1 | inactive
CC1=Nc2ccc3ccccc3c2C1(C)C | inactive
Cc1cc(C)c(N)cc1C | 35.5 µM (active)
O=C1NC(=O)c2cc([N+](=O)[O-])ccc21 | 32 µM (active)
Brc1cc(Br)c(Oc2cc(Br)c(Br)cc2Br)cc1Br | inactive
CS(=O)(=O)c1ccc(-c2cn3ccccc3n2)cc1 | inactive
Cc1cccc(N(C)C(=S)Oc2ccc3c(c2)CCC3)c1 | inactive
CCCCC(CC)CN (centres undefined) | inactive
O=C(OC(=O)c1ccccc1)c1ccccc1 | inactive
CC[N+](CC)(CCNC(=O)C(=O)NCC[N+](CC)(CC)Cc1ccccc1Cl)Cc1ccccc1Cl | inactive
C=C1c2cccc(O)c2C(O)=C2C(=O)[C@]3(O)C(O)=C(C(N)=O)C(=O)[C@@H](N(C)C)[C@@H]3[C@@H](O)[C@H]12 | inactive
CC(O)c1ccccc1 (centres undefined) | inactive
